Publication PMC3218832

Tests used:
Experiment in all cases: protein binding microarray; high values mean tight binding
Conditions in all cases: dsDNA, one strand shown
[1] = target: RELARELA (p65 homodimer) (Homo sapiens, UniProt Q04206 1-307)
[2] = target: p50p50 homodimer (Homo sapiens, UniProt P19838 7-356)
[3] = target: T1, p52p52 homodimer (Homo sapiens, UniProt Q00653 4-332)
T1 sequence: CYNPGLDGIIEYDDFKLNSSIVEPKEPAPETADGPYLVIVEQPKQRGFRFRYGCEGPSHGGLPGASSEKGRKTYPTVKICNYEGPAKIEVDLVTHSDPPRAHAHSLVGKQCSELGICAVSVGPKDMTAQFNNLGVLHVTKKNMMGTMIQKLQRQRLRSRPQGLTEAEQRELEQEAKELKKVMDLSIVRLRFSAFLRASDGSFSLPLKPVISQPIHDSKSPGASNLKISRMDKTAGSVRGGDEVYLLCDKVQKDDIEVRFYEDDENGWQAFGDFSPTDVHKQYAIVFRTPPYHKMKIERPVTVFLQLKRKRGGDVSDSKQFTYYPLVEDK

[4] = target: RELA (p65) subunit of heterodimer;p50 subunit (Homo sapiens;Homo sapiens, UniProt Q04206;P19838 1-307;7-356)
RELA (p65) subunit of heterodimer;p50 subunit, sequence (Q04206 1-307, chain 1 of 2): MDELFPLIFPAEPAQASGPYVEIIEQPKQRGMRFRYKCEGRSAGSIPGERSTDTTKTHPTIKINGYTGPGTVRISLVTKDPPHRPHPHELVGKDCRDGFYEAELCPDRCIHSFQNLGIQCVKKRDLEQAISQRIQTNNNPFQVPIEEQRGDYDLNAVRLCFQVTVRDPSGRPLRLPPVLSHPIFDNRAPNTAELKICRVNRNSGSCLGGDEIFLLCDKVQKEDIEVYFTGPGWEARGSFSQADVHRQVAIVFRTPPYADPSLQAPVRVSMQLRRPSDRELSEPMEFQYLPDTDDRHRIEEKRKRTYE
RELA (p65) subunit of heterodimer;p50 subunit, sequence (P19838 7-356, chain 2 of 2): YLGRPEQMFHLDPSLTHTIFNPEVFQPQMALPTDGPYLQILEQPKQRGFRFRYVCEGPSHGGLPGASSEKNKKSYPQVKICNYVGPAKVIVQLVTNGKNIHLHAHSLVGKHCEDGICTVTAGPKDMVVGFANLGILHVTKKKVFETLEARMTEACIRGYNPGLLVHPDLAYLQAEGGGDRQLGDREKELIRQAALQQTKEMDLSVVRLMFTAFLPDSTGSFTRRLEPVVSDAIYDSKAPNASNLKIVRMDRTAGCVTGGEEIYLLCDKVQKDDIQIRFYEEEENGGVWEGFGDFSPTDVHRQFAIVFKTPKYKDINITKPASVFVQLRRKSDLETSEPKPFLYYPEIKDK

[5] = target: RELA (p65) subunit of heterodimer;p52 subunit (Homo sapiens;Homo sapiens, UniProt Q04206;Q00653 1-307;4-332)
[6] = target: RELB subunit;p50 subunit (Homo sapiens;Homo sapiens, UniProt Q01201;P19838 120-401;7-356)
[7] = target: T2, RELB subunit;p52 subunit (Homo sapiens;Homo sapiens, UniProt Q01201;Q00653 120-401;4-332)
T2 sequence 1: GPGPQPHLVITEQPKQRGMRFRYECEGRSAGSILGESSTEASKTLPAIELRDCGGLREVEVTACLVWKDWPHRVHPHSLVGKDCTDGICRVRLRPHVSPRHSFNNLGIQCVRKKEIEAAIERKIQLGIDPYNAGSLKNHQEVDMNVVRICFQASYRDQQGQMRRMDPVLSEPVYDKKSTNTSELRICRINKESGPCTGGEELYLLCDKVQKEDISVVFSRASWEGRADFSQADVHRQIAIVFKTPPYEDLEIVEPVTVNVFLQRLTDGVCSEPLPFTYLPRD
T2 sequence 2: T1 sequence

[8] = target: C-Rel subunit;p50 subunit (Homo sapiens;Homo sapiens, UniProt Q04864;P19838 1-285;7-356)
[9] = target: T3, C-Rel subunit;p52 subunit (Homo sapiens;Homo sapiens, UniProt Q04864;Q00653 1-285;4-332)
T3 sequence 1: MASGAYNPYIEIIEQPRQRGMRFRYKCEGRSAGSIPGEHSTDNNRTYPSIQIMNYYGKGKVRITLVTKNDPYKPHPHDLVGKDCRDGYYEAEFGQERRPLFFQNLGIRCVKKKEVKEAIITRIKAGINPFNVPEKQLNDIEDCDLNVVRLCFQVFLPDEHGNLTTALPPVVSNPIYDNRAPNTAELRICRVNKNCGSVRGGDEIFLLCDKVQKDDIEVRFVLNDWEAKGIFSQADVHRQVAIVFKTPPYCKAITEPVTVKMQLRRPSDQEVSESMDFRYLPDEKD
T3 sequence 2: T1 sequence

RELARELA (p65 homodimer), sequence (Q04206 1-307): as the sequence (Q04206 1-307, chain 1 of 2) above
p50p50 homodimer, sequence (P19838 7-356): as the sequence (P19838 7-356, chain 2 of 2) above

| Sequence | binding signal [1] [z-score] | binding signal [2] [z-score] | binding signal [3] [z-score] | binding signal [4] [z-score] | binding signal [5] [z-score] | binding signal [6] [z-score] | binding signal [7] [z-score] | binding signal [8] [z-score] | binding signal [9] [z-score] |
| --- | --- | --- | --- | --- | --- | --- | --- | --- | --- |
| AAGGTAGCCCC | -0.468 | 0.424 | 0.109 | -0.162 | 0 | 0.152 | 0.184 | 0.249 | 0.217 |
| GGGTTGACCCT | -0.0795 | -0.785 | -0.387 | -0.407 | -0.336 | -0.554 | -0.73 | -0.769 | -0.115 |
| AAGATTCTCCT | -0.184 | -1.03 | -0.669 | -0.803 | -0.991 | -0.921 | -0.819 | -1.1 | -0.941 |
| AAAAAGGTCCC | 0.243 | 0.679 | 0.569 | 0.331 | 0.184 | 0.63 | 0.428 | 0.216 | 0.157 |
| CGAAGTGTCCT | -0.41 | -1.95 | -0.44 | -0.957 | -0.797 | -1.13 | -0.796 | -1.19 | -0.64 |
| AGAGGCCTCCT | -0.539 | -1.92 | -0.785 | -1.08 | -1.07 | -1.08 | -0.973 | -1.66 | -0.937 |
| CAGAACTTCCC | 1.94 | 0.457 | 0.196 | 0.921 | 0.329 | 0.182 | 0.0935 | 0.664 | 0.413 |
| GAGGGTTCCCT | -0.44 | -0.133 | -0.121 | -0.238 | -0.0267 | -0.011 | 0.0453 | -0.173 | -0.0776 |
| AGAAGCATCCC | -0.382 | -1.4 | -0.607 | -0.83 | -0.795 | -0.706 | -0.776 | -1.06 | -0.81 |
| AAATTTTTCCC | 3.12 | 1.2 | 1.17 | 1.78 | 1.37 | 1.03 | 1.38 | 1.97 | 1.31 |
| AGAATAATCCT | -0.568 | -1.24 | -0.591 | -0.939 | -0.846 | -0.98 | -0.603 | -0.925 | -0.909 |
| CAGAAAATCCC | 1.82 | 0.978 | 1.18 | 0.992 | 1.13 | 0.966 | 1.04 | 0.902 | 1.19 |
| AAAGACGCCCC | -0.195 | 0.408 | 0.153 | 0.135 | 0.105 | 0.331 | 0.432 | 0.326 | -0.126 |
| GAGAAAACCCT | 0.625 | 0.495 | 0.559 | 0.373 | 0.499 | 0.0283 | 0.361 | 0.245 | 0.234 |
| AAGAATCCCCC | 1.26 | 1.57 | 2.41 | 2.44 | 2.16 | 2.64 | 2.41 | 1.79 | 1.99 |
| GGGTGAATCCT | 0.03 | 0.0518 | 0.368 | -0.186 | 0.102 | -0.241 | -0.135 | -0.176 | -0.138 |
| CAGTACGCCCT | -0.311 | -1.79 | -0.678 | -0.914 | -0.662 | -0.89 | -0.84 | -1.25 | -0.761 |
| CAAAGTCCCCT | 0.169 | 1.47 | 1.68 | 1.79 | 1.67 | 2.07 | 1.96 | 1.43 | 1.57 |
| GAGATGATCCT | -0.876 | -1.5 | -0.697 | -0.978 | -1.06 | -1.27 | -1.16 | -1.84 | -1.11 |
| AAATTGCTCCT | -0.35 | -1.61 | -0.602 | -0.644 | -0.813 | -0.967 | -0.7 | -1.33 | -0.903 |
| GAAGGTGCCCT | -0.528 | -0.946 | -0.486 | -0.722 | -0.698 | -0.821 | -0.597 | -1.15 | -0.907 |
| AAAATAGTCCT | -0.023 | -0.728 | -0.497 | -0.709 | -0.767 | -0.806 | -0.856 | -0.761 | -0.606 |
| CGGAAGCTCCT | -0.12 | -1.95 | -0.752 | -1.05 | -1.08 | -1.17 | -1.2 | -1.46 | -0.785 |
| AAAGACTCCCT | -0.338 | 0.719 | 0.0106 | 0.327 | 0.161 | 0.395 | 0.156 | -0.0953 | 0.0126 |
| CAAGTCACCCC | -0.939 | -0.66 | -0.2 | -0.704 | -0.613 | -0.284 | -0.0361 | -0.183 | -0.366 |
| GAGAATGTCCT | 0.673 | -1.23 | -0.437 | -0.682 | -0.739 | -1.01 | -0.926 | -0.737 | -0.678 |
| GAAGTAATCCT | -0.663 | -1.65 | -0.468 | -1 | -0.977 | -1.16 | -0.928 | -1.23 | -0.892 |
| GAGGGTGTCCC | 0.223 | 0.0932 | 0.206 | 0.366 | 0.191 | 0.314 | 0.399 | 0.469 | 0.107 |
| CGGGTGCCCCC | -0.0899 | 0.777 | 0.373 | 0.794 | 0.707 | 0.779 | 1.05 | 0.974 | 0.84 |
| AGGTGTCCCCC | 0.286 | 1.17 | 0.966 | 1.2 | 1.19 | 1.21 | 1.46 | 1.14 | 1.02 |
